About 83,000 compounds went through this panel and 20% of them were active in at least one assay; those are over-represented in the sample as a whole.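 Interpretation: 100, growth as untreated; towards 0, rising growth inhibition; 0, no net growth; 0 to -100, cell death. Compounds scoring below 10 were considered active.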 Unmarked numbers belong to inactive results. The source made the active and inactive calls.
What was measured:
Assay in all cases: NCI-60 one-dose screen, 48 h (100 = growth as untreated, 0 = no growth, -100 = all killed)
Details in all cases: 10 µM unless noted
DU-145 prostate = tested on: DU-145 prostate
K-562 leukemia = tested on: K-562 leukemia
MALME-3M melanoma = tested on: MALME-3M melanoma
MDA-MB-231 breast = tested on: MDA-MB-231 breast
RXF 393 renal = tested on: RXF 393 renal
SF-268 CNS = tested on: SF-268 CNS
SF-295 CNS = tested on: SF-295 CNS
SF-539 CNS = tested on: SF-539 CNS
UACC-257 melanoma = tested on: UACC-257 melanoma
M14 melanoma = tested on: M14 melanoma
HCT-15 colon = tested on: HCT-15 colon
HT29 colon = tested on: HT29 colon
SNB-75 CNS = tested on: SNB-75 CNS
SNB-19 CNS = tested on: SNB-19 CNS
U251 CNS = tested on: U251 CNS
PC-3 prostate = tested on: PC-3 prostate
SK-MEL-5 melanoma = tested on: SK-MEL-5 melanoma
UACC-62 melanoma = tested on: UACC-62 melanoma
LOX IMVI melanoma = tested on: LOX IMVI melanoma
SK-MEL-28 melanoma = tested on: SK-MEL-28 melanoma

Structure (SMILES) | growth (DU-145 prostate) | growth (K-562 leukemia) | growth (MALME-3M melanoma) | growth (MDA-MB-231 breast) | growth (RXF 393 renal) | growth (SF-268 CNS) | growth (SF-295 CNS) | growth (SF-539 CNS) | growth (UACC-257 melanoma) | growth (M14 melanoma) | growth (HCT-15 colon) | growth (HT29 colon) | growth (SNB-75 CNS) | growth (SNB-19 CNS) | growth (U251 CNS) | growth (PC-3 prostate) | growth (SK-MEL-5 melanoma) | growth (UACC-62 melanoma) | growth (LOX IMVI melanoma) | growth (SK-MEL-28 melanoma)
O=C(O)CN1C(=O)CCC1=O | 109% | 111% | 104% | 90.7% | 111% | 99.8% | 99.1% | 99% | 104% | 111% | 103% | 90.6% | 95.3% | 108% | 105% | 108% | 103% | 108% | 102% | 107%
COC(=O)c1c2c(c[n+]([O-])c1C)C(=O)C=CC2=O | 74.1% | 2.05% (active) | -97.1% (active) | 49.9% | 57.3% | 68.7% | 103% | 83.5% | -35.1% (active) | -64.5% (active) | 12.4% | 106% | 125% | 79.8% | 37.7% | 65.8% | 72% | 0.925% (active) | 47.3% | 49%
Cc1cc(NCc2cc(Nc3ccnc4cc(Cl)ccc34)ccc2F)nc(Cl)n1 | 60% | 19.8% | 76.8% | 43.5% | 62.9% | 72.2% | 34.2% | 73.3% | 35.7% | 38.7% | 27% | 28.1% | 71.5% | 58.3% | 44.8% | 34.9% | 3.73% (active) | 45.2% | 34.9% | 72.1%
COc1ccc2c(c1)C(=O)/C(=C/c1ccc(OCC(=O)Nc3nccs3)cc1)O2 | -37.4% (active) | -27.3% (active) | -42.2% (active) | 46.2% | 31.8% | -68.5% (active) | 57.5% | -85% (active) | 84.9% | 37.3% | 76.2% | 3.69% (active) | -90.7% (active) | 78.6% | 4.62% (active) | -62% (active) | 100% | 74.2% | -58.2% (active) | 103%
COc1ccc(-c2c(N)n[nH]c2-c2ccc(Cl)cc2O)cc1OC | 101% | 75.5% | 105% | 106% | 98.2% | 102% | 99.2% | 100% | 93% | 93.2% | 88.5% | 111% | 91.3% | 97.7% | 95.6% | 86.3% | 93.7% | 76.3% | 89.5% | 106%
NC1=NCc2nc3ccccc3c(=O)n2C1 | 113% | 87.3% | 104% | 85.7% | 91.4% | 112% | 96.1% | 107% | 95.1% | 102% | 99.2% | 103% | 98.6% | 106% | 103% | 112% | 107% | 92.3% | 99.3% | 117%
CC1=C([Se]CC(OC(=O)CC[Se]c2ccccc2)C(=O)NCCCCCC(=O)OCc2ccccc2)C(=O)c2ccccc2C1=O (stereo not given) | 22.1% | 39.5% | -31.3% (active) | 32.3% | 35% | 4.54% (active) | -7.86% (active) | 15.3% | 35.9% | -36.8% (active) | 50.1% | 41.2% | 56.2% | 31% | 12.7% | 30.7% | -24.9% (active) | 41.6% | 10.3% | 21.7%
CC/C=C\CCC/C=C1/C(=O)C=C[C@@H]1C/C=C\CCCC(=O)O | 83.9% | 7.87% (active) | 92% | 44.1% | 108% | 89% | 82.9% | 103% | 72.3% | 54.6% | 53.7% | 31.9% | 86.5% | 69.2% | 39.8% | 57.6% | 16.9% | 15.6% | 0.644% (active) | 87.1%
Cc1cc(NCc2cc(Nc3ccnc4cc(Cl)ccc34)ccc2F)nc(N2CCOCC2)n1 | 23.8% | 4.21% (active) | -0.307% (active) | 19.1% | -3.51% (active) | 42.4% | -71.6% (active) | -29.4% (active) | 50.8% | -22.9% (active) | 12.4% | 8.57% (active) | -22.2% (active) | 56.1% | -48% (active) | 37.5% | 28.4% | 4.01% (active) | -78.4% (active) | 5.36% (active)
CC1CC(C(C)(C)C)C(=O)C(C(C)(C)C)C1 (stereo not given) | 112% | 102% | 105% | 109% | 112% | 103% | 105% | 101% | 102% | 118% | 97.8% | 93.4% | 105% | 106% | 105% | 108% | 105% | 100% | 106% | 116%
COc1cc(/C=N/n2c(CN3CCOCC3)nc3ccccc3c2=O)cc(OC)c1OC | 115% | 97.2% | 106% | 102% | 117% | 98.1% | 98.6% | 97.9% | 97% | 102% | 106% | 103% | 94.4% | 95.7% | 98.7% | 101% | 101% | 97.6% | 100% | 99.3%
COC(=O)c1c2c(c(C)[n+]([O-])c1C)C(=O)C(NCc1ccc(F)cc1)=CC2=O | 42.5% | 9.12% (active) | -95.7% (active) | 1.94% (active) | 56.9% | 23% | 69.1% | 0.757% (active) | -36.8% (active) | 2.89% (active) | 14% | 7.24% (active) | 128% | 3.72% (active) | -13.9% (active) | 3.57% (active) | -47.9% (active) | -35.5% (active) | 20.3% | 72.4%
O=[N+]([O-])c1ccc(Sc2cccc[n+]2[O-])c2nonc12 | 50% | -21.7% (active) | 100% | 90.4% | 54.5% | 58.9% | 89.9% | 93.6% | 91.5% | 71.3% | 73.1% | 78.2% | 80.7% | 88.3% | 2.22% (active) | 41.8% | 72.3% | 50.6% | 2.14% (active) | 23.8%
CN(C)c1ccc(/C=C/C(=O)c2cccc(Nc3nc(Nc4ccccc4)nc(Nc4ccccc4)n3)c2)cc1 | 99.4% | 67.7% | 88.2% | 81.8% | 77.5% | 97.2% | 129% | 87.9% | 110% | 91.5% | 80.5% | 53.8% | 5.3% (active) | 99.1% | 91.5% | 81.7% | 69.5% | 91.2% | 88.7% | 75%
Clc1cc(Cl)cc(Nc2ccc3cc(OCCCN4CCOCC4)ccc3n2)c1 | 40.6% | -27.3% (active) | 66.5% | -5.22% (active) | 5.08% (active) | 46.9% | -59.7% (active) | 9.86% (active) | 49% | 12.6% | 7.18% (active) | -39.5% (active) | 11% | 38.5% | 2.35% (active) | 21.8% | 71% | 12.9% | -77.6% (active) | 27.8%
